Assay results as given in article PMC4336329 (PLoS ONE, 2015).
The campaign covered roughly 310,000 compounds. About 14,000 (4.5%) showed an effect of 50% or more. The effect is printed as a negative number. The entries come from a sample that favours strong results as a whole.
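Also: peak tail current of the secondary pulse compared with the same well before compound.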

Each compound was assayed against human ether-à-go-go-related gene (hERG) potassium channel (human, UniProt Q12809) (assay: primary screen, population patch clamp on CHO cells stably expressing hERG; higher = less effect of the substance).
Sequence of human ether-à-go-go-related gene (hERG) potassium channel (Q12809 whole entry, looked up): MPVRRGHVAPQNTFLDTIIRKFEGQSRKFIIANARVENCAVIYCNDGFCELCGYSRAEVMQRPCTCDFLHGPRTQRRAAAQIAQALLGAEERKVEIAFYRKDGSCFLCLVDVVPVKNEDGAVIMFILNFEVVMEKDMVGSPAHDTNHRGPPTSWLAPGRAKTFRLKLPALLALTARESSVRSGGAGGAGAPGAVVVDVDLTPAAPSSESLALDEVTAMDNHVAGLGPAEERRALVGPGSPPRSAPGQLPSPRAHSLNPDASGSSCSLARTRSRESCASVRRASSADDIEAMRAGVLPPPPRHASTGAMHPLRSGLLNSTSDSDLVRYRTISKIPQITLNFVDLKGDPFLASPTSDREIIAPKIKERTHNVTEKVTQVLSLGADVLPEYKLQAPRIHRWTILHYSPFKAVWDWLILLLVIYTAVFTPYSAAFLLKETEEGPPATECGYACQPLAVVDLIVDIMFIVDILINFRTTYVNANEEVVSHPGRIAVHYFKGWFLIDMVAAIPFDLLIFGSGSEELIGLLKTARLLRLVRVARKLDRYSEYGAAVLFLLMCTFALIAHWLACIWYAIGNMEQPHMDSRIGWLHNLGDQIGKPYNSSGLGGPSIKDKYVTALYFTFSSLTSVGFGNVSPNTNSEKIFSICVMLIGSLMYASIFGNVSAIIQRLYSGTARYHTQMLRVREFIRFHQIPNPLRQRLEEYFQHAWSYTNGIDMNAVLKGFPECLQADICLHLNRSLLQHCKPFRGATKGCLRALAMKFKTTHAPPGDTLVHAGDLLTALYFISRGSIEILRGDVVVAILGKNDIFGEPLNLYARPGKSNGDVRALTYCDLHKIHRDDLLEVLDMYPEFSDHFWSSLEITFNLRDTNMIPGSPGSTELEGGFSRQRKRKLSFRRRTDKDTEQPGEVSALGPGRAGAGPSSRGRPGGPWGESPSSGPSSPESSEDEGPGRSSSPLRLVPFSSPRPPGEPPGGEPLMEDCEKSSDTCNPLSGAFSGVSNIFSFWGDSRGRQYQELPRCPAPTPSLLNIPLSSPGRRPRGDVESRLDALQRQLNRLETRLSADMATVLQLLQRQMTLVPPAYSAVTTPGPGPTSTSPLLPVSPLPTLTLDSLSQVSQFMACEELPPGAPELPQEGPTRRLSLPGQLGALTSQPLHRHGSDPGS
For `CC(C)=C1SC(N2CCN(c3cccc(C(F)(F)F)c3)CC2)=NC1=O`, the “hERG current change (%, negative = inhibition) at 10uM” value was -2.7%.
`Cc1ccc2c(c1)N(C(=O)CCC(=O)NCCCN1CCN(C)CC1)CC(C)O2` (stereo not drawn) was tested, and the “hERG current change (%, negative = inhibition) at 10uM” value was 9.95%.
With `COC(=O)c1ccc(COc2ccccc2/C=C/C(=O)c2ccc(OCC(=O)O)cc2)cc1` the “hERG current change (%, negative = inhibition) at 10uM” value was 3.76%.
With `Cc1ccccc1C(=O)NNC(=O)Nc1ccccc1` the “hERG current change (%, negative = inhibition) at 10uM” value was 11.6%.
For `CCCCN(Cc1ccccc1)C1CCN(CCc2ccccc2)CC1`, the “hERG current change (%, negative = inhibition) at 10uM” value was -72.2%.
With `CCOC(=O)C1CCN(C(=O)COc2ccc(Cl)cc2C)CC1` the “hERG current change (%, negative = inhibition) at 10uM” value was -46.1%.
For `O=C(C1CC1)N1CCN(C(c2ccccc2)c2ccccc2)CC1`, the “hERG current change (%, negative = inhibition) at 10uM” value was 6.33%.
For `CN(C)C(=S)NC(=NCc1ccc([N+](=O)[O-])cc1)c1ccccc1`, the “hERG current change (%, negative = inhibition) at 10uM” value was -90.7%.
In the case of `Cl.OCCNCc1ccc(OCc2ccc(Cl)cc2Cl)cc1`, the “hERG current change (%, negative = inhibition) at 10uM” value is reported as -45.8%.
For `COc1ccc(OC)c(CN2CCN(S(=O)(=O)c3ccccc3)CC2)c1`, the “hERG current change (%, negative = inhibition) at 10uM” value was -79.2%.
For `O=C(NCSc1ccnc(SCNC(=O)c2ccccc2)n1)c1ccccc1`, the “hERG current change (%, negative = inhibition) at 10uM” value was -28%.
In the case of `CCOC(=O)c1cccc(NC(=O)CSc2nnc(-c3ccncc3)n2CCCOC)c1`, the “hERG current change (%, negative = inhibition) at 10uM” value is reported as -50.4%.
With `Cc1cc(C)c(C#N)c(N2CCN(C(=O)C3COc4ccccc4O3)CC2)n1` (stereo not drawn) the “hERG current change (%, negative = inhibition) at 10uM” value was -75.4%.
`CC(C)C(=O)N1CCN(CCN=CC2=C(O)CC(c3ccco3)CC2=O)CC1` (stereo not drawn) was tested, and the “hERG current change (%, negative = inhibition) at 10uM” value was 0.717%.
With `Cc1ccc(Oc2ccc(/C=N/O)cn2)cc1` the “hERG current change (%, negative = inhibition) at 10uM” value was -1.45%.
`CCCCCCn1c(SCCOC)nc2c1c(=O)[nH]c(=O)n2C` was tested, and the “hERG current change (%, negative = inhibition) at 10uM” value was -59.8%.
In the case of `COc1cc2c(cc1OC)C(C(=O)N1CCN(c3ccccn3)CC1)C(c1cccs1)N(C)C2=O` (stereo not drawn), the “hERG current change (%, negative = inhibition) at 10uM” value is reported as -38%.
With `CCOc1nc(NCCN2CCOCC2)nc(Nc2ccc(C)cc2)n1` the “hERG current change (%, negative = inhibition) at 10uM” value was -65.3%.
In the case of `CC(CCc1ccccc1)NC(C)C(O)c1ccc(O)cc1.Cl` (stereo not drawn), the “hERG current change (%, negative = inhibition) at 10uM” value is reported as -65.3%.
In the case of `COc1ccc(CN(Cc2ccccn2)C(=O)CN2C(=O)C(C)Oc3ccccc32)cc1` (stereo not drawn), the “hERG current change (%, negative = inhibition) at 10uM” value is reported as -3.36%.
With `O=C(C1CCCN(Cc2ccncc2)C1)N1CCc2ccccc2C1.O=C(O)C(=O)O` (stereo not drawn) the “hERG current change (%, negative = inhibition) at 10uM” value was -19.2%.
`O=C(Nc1ccc(F)cc1)C1CCCN(c2cnccn2)C1` (stereo not drawn) was tested, and the “hERG current change (%, negative = inhibition) at 10uM” value was -11.9%.
`O=C(Nc1nncs1)Oc1ccccc1` was tested, and the “hERG current change (%, negative = inhibition) at 10uM” value was 8.98%.
`C=CCN1C(=O)C(CC(=O)Nc2ccc(OCCC)cc2)N(CCCN2CCN(Cc3ccccc3)CC2)C1=S` (stereo not drawn) was tested, and the “hERG current change (%, negative = inhibition) at 10uM” value was -38.7%.
`COc1ccccc1N(CC(=O)NCC1CCCO1)C(=O)CNS(=O)(=O)c1ccccc1` (stereo not drawn) was tested, and the “hERG current change (%, negative = inhibition) at 10uM” value was -0.369%.
In the case of `Cc1ccsc1C(=O)C1CCCN(Cc2cc(C(C)C)n[nH]2)C1` (stereo not drawn), the “hERG current change (%, negative = inhibition) at 10uM” value is reported as -43.9%.
`Cc1ccc(C)c(S(=O)(=O)NCc2ccc(C(=O)N3CCN(c4ccccc4)CC3)cc2)c1` was tested, and the “hERG current change (%, negative = inhibition) at 10uM” value was -3.21%.
`CCCCC(=O)NC(=S)Nc1ccc(NC(=O)C(C)C)c(OC)c1` was tested, and the “hERG current change (%, negative = inhibition) at 10uM” value was 21.2%.
In the case of `COc1ccccc1NC(=O)Nc1nc(CC(=O)Nc2cccc(F)c2)cs1`, the “hERG current change (%, negative = inhibition) at 10uM” value is reported as -3.26%.
In the case of `Cc1c(NC(=O)CSc2nnc(N)s2)c(=O)n(-c2ccccc2)n1C`, the “hERG current change (%, negative = inhibition) at 10uM” value is reported as -10.4%.
With `CCCOc1ccc(N2C(=O)CC(NCc3cccs3)C2=O)cc1` (stereo not drawn) the “hERG current change (%, negative = inhibition) at 10uM” value was -18.6%.
`COC(=O)CCC(=O)N1CCCC(N2CCN(c3cccc(C(F)(F)F)c3)CC2)C1` (stereo not drawn) was tested, and the “hERG current change (%, negative = inhibition) at 10uM” value was -35.8%.
With `CS(=O)(=O)N1CCC(C(=O)Nc2cccc(F)c2)CC1` the “hERG current change (%, negative = inhibition) at 10uM” value was 15.2%.
In the case of `CN(Cc1ccccc1)C(=O)CCC1CCN(S(=O)(=O)N(C)C)CC1`, the “hERG current change (%, negative = inhibition) at 10uM” value is reported as -18.4%.
For `COc1ccc(CCNC(=O)CCS(=O)(=O)c2ccc3c(c2)NC(=O)CO3)cc1OC`, the “hERG current change (%, negative = inhibition) at 10uM” value was 14.5%.
In the case of `Oc1ccc(/C(Cc2ccccn2)=N\Nc2ccccc2)c(O)c1`, the “hERG current change (%, negative = inhibition) at 10uM” value is reported as 8.76%.
In the case of `COc1cccc(C(=O)OCCN2C(=O)c3ccccc3C2=O)c1OC`, the “hERG current change (%, negative = inhibition) at 10uM” value is reported as 4.5%.
For `COc1cccc(CN(CC(=O)NCc2ccccc2)S(=O)(=O)CCl)c1`, the “hERG current change (%, negative = inhibition) at 10uM” value was -16.8%.
`COc1ccc(C(c2sc3nc(C)nn3c2O)N2CCN(Cc3ccccc3)CC2)cc1OC` (stereo not drawn) was tested, and the “hERG current change (%, negative = inhibition) at 10uM” value was -18.3%.
With `CCN(CC)CCN(Cc1cc2cc(C)ccc2[nH]c1=O)C(=O)Nc1ccccc1OC` the “hERG current change (%, negative = inhibition) at 10uM” value was -62.2%.
In the case of `Cc1ccc(CN2CC3CC(C2)c2cccc(=O)n2C3)cc1` (stereo not drawn), the “hERG current change (%, negative = inhibition) at 10uM” value is reported as -5.29%.
`COc1cccc(NC(=S)N(CCCN2CCN(C)CC2)Cc2ccco2)c1` was tested, and the “hERG current change (%, negative = inhibition) at 10uM” value was -36.2%.
`COc1ccc(-c2ccc(SCC(=O)N3c4ccccc4CC3C)nn2)cc1OC` (stereo not drawn) was tested, and the “hERG current change (%, negative = inhibition) at 10uM” value was -4.75%.
For `Cc1ccc(S(=O)(=O)N2CCC(C(=O)NCCN3CCOCC3)CC2)cc1C`, the “hERG current change (%, negative = inhibition) at 10uM” value was 8.7%.
For `CCn1c(=O)c(C(=O)Nc2ccccc2F)c(O)c2ccccc21`, the “hERG current change (%, negative = inhibition) at 10uM” value was 17.2%.
For `OCCC1CN(Cc2cccn2-c2cccnc2)CCN1Cc1ccc(F)cc1` (stereo not drawn), the “hERG current change (%, negative = inhibition) at 10uM” value was -56.9%.
For `Cl.OC1(c2ccc3ccccc3c2)CCN(Cc2ccccc2)C1` (stereo not drawn), the “hERG current change (%, negative = inhibition) at 10uM” value was -57.1%.
With `COc1ccc(N2CCN(C(=O)C3CCN(S(=O)(=O)c4ccc(F)cc4)CC3)CC2)cc1` the “hERG current change (%, negative = inhibition) at 10uM” value was -48.3%.
With `CN1CCN(c2ccc(S(=O)(=O)N3CCCCC3)cc2NC(=O)CCc2ccccc2)CC1` the “hERG current change (%, negative = inhibition) at 10uM” value was -53.3%.
`Cc1c(NC(NC(=O)CF)C(Cl)(Cl)Cl)c(=O)n(-c2ccccc2)n1C` (stereo not drawn) was tested, and the “hERG current change (%, negative = inhibition) at 10uM” value was 4.94%.
In the case of `COc1ccc(-c2cc(=O)c3cc(OC)c(OC)cc3[nH]2)cc1`, the “hERG current change (%, negative = inhibition) at 10uM” value is reported as -5.83%.
With `CCOC(=O)CN1CC23C=CC(O2)C(C(=O)Nc2ccc(C(C)=O)cc2)C3C1=O` (stereo not drawn) the “hERG current change (%, negative = inhibition) at 10uM” value was 4.98%.
With `COc1ccc(CNC(=O)C(C)c2ccc([N+](=O)[O-])cc2)cc1` (stereo not drawn) the “hERG current change (%, negative = inhibition) at 10uM” value was -21.2%.
For `Cc1occc1-c1nnc(SCC(=O)Nc2c(F)cccc2F)n1C`, the “hERG current change (%, negative = inhibition) at 10uM” value was -7.23%.
For `COc1ccccc1CCNCc1ccc(OC)c(OC)c1OC.O=C(O)C(=O)O`, the “hERG current change (%, negative = inhibition) at 10uM” value was 15.5%.
With `CCN(CC(=O)Nc1cc(Cl)ccc1C)C(=O)COc1cccc2c1OC(C)(C)C2` the “hERG current change (%, negative = inhibition) at 10uM” value was -4.2%.
With `COc1ccc(C(=O)CCc2ccc(OC)c(OC)c2)cc1` the “hERG current change (%, negative = inhibition) at 10uM” value was -10.3%.
With `CCOC(=O)N1CCC(N2CCN(S(=O)(=O)c3ccc(C)cc3)CC2)CC1.O=C(O)C(=O)O` the “hERG current change (%, negative = inhibition) at 10uM” value was -19.1%.
With `Cc1ccc(C)c(C(=O)Nc2c(C(N)=O)oc3ccccc23)c1` the “hERG current change (%, negative = inhibition) at 10uM” value was 5.52%.
With `O=C(NCCc1cccs1)C1CC(c2cccc([N+](=O)[O-])c2)=NO1` (stereo not drawn) the “hERG current change (%, negative = inhibition) at 10uM” value was -23.5%.
`COc1ccc(-n2ncc3c2CC(C)(C)CC3NC(=O)c2c(C)cc(=O)oc2C)cc1` (stereo not drawn) was tested, and the “hERG current change (%, negative = inhibition) at 10uM” value was -51.1%.
For `CC(=O)Nc1ccc(C(=O)N/N=C/c2ccncc2)cc1`, the “hERG current change (%, negative = inhibition) at 10uM” value was 0.536%.
With `Cc1cc(N2CCN(c3ccccc3)CC2)nc(-c2ccccc2O)n1` the “hERG current change (%, negative = inhibition) at 10uM” value was 6.15%.
